The values below come from PubChem BioAssay (EPA / NIEHS).

Experiment [1] can be described thus: ATG_NF_kB_CIS: Attagene CIS-FACTORIAL HepG2 Assay for human Nuclear Factor Kappa B (NF-kB) (AID 2282991). Particulars: HepG2 Attagene cis-factorial NF-kB reporter mRNA; actives raise or lower the signal. An outline of the steps:
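HepG2 cells transiently transfected with multiplexed cis-element reporter units measuring endogenous transcription factor activity; reporter mRNA read 24 h after dosing by RT-PCR, fluorescent labelling, HpaI digestion and capillary electrophoresis. Bidirectional fit against DMSO baseline.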

The nature of experiment [2]: ATG_NRF2_ARE_CIS: Attagene CIS-FACTORIAL HepG2 Assay for human Nuclear Factor Erythroid 2 Related Factor 2 (NFR2) response to Antioxidant Response Elements (ARE) (AID 2282992). Conditions: HepG2 Attagene ARE/NRF2 reporter, transcription factor activity; actives raise or lower the signal. An outline of the steps:
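Cis-factorial assay: transfected HepG2 reporter library, 24 h dosing, mRNA readout via RT-PCR/CE; DMSO-referenced bidirectional analysis.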

Experiment [3] in a line: ATG_Oct_MLP_CIS: Attagene CIS-FACTORIAL HepG2 Assay for human Octamer-Binding Transcription Factor (Oct) (AID 2282993). Particulars: HepG2 Attagene cis-factorial Oct reporter, mRNA; actives raise or lower the signal. An outline of the steps:
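Cells of the HepG2 line express promoter-controlled reporter sequences whose mRNA levels, after 24 h treatment, are measured by RT-PCR and capillary electrophoresis. Increases and decreases are scored relative to DMSO.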

For experiment [4], the target named is human Peroxisome Proliferator-activated Receptor delta (PPARd), PPARD (gene 5467) (UniProt Q03181). The experiment in a line: ATG_PPARd_TRANS: Attagene TRANS-FACTORIAL HepG2 Assay for human Peroxisome Proliferator-activated Receptor delta (PPARd) (AID 2283002; active = hit-call score of the fitted dose curve at least 0.9, where 1 is the maximum). The procedure, abridged: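 Transient HepG2 transfection (multiple GAL4-UAS RTUs, chimeric receptor-Gal4); 24 h dosing; total RNA → oligo(dT) RT → PCR → 6-FAM primer extension → HpaI cut → CE. Positive direction vs DMSO.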

Experiment [5] concerns the target Peroxisome proliferator-activated receptor gamma (Homo sapiens) (UniProt P37231). The experiment can be described thus: ATG_PPARg_TRANS: Attagene TRANS-FACTORIAL HepG2 Assay for human Peroxisome Proliferator-activated Receptor-gamma (PPARg) (AID 2283007; active = hit-call score of the fitted dose curve at least 0.9, where 1 is the maximum). An outline of the steps:
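HepG2 cells transiently transfected with multiplexed GAL4-UAS reporter units and exogenous chimeric NR-Gal4 proteins; reporter mRNA quantified after 24 h compound exposure by RT-PCR, fluorescent labelling, HpaI digestion and capillary electrophoresis; gain-of-signal fitted versus DMSO baseline.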

Experiment [6] deals with human Peroxisome Proliferator-activated Receptor alpha (PPARa), PPARA (gene 5465) (UniProt Q07869). The experiment can be described thus: ATG_PPARa_TRANS: Attagene TRANS-FACTORIAL HepG2 Assay for human Peroxisome Proliferator-activated Receptor alpha (PPARa) (AID 2283001; active = hit-call score of the fitted dose curve at least 0.9, where 1 is the maximum). The procedure, abridged: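 Read-out is fluorescence of reporter cDNA fragments resolved by capillary electrophoresis after RT-PCR. Human HepG2 liver cells carried transfected PPARa-Gal4 chimera and GAL4-UAS reporter units, treated 24 h; activity scored as increase over DMSO.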

In experiment [7] the target is Nuclear receptor subfamily 1 group I member 2 (Homo sapiens) (UniProt O75469). The experiment can be described thus: ATG_PXR_TRANS: Attagene TRANS-FACTORIAL HepG2 Assay for human Pregnane X Receptor (PXR) (AID 2283008; active = hit-call score of the fitted dose curve at least 0.9, where 1 is the maximum). An outline of the steps: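 Fluorescence intensity of FAM-labelled, HpaI-digested reporter amplicons, separated by capillary electrophoresis, quantifies induction. HepG2 cells with PXR-Gal4 trans-reporter system were exposed 24 h; DMSO defines baseline.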

The target of experiment [8] is Retinoic acid receptor RXR-alpha (Homo sapiens) (UniProt P19793). The experiment in a line: ATG_RXRa_TRANS: Attagene TRANS-FACTORIAL HepG2 Assay for human Retinoid X Receptor alpha (RXRa) (AID 2283012; active = hit-call score of the fitted dose curve at least 0.9, where 1 is the maximum). An outline of the steps: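 Transient transfection of human HepG2 with multiple GAL4-UAS reporter constructs; 24 h compound exposure; total RNA isolated, reverse-transcribed, PCR-amplified, 6-FAM labelled, HpaI-cut, resolved by capillary electrophoresis. Positive-direction fit versus DMSO.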

Experiment [9] addresses Cellular tumor antigen p53 (Homo sapiens) (UniProt P04637). The experiment in a line: ATG_p53_CIS: Attagene CIS-FACTORIAL HepG2 Assay for human p53 Transcription Factor (AID 2282994). Conditions: HepG2 p53 cis-element reporter, Attagene mRNA; actives raise or lower the signal. An outline of the steps:
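Using HepG2 hepatoma cells carrying cis-acting multiplexed reporters, mRNA induction is detected after a 24 h exposure. Gain- and loss-of-signal responses are fitted relative to DMSO-treated cells.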

Experiment [10] addresses human Retinoic Acid Receptor gamma (RARg), RARG (gene 5916) (UniProt P13631). The experiment in a line: ATG_RARg_TRANS: Attagene TRANS-FACTORIAL HepG2 Assay for human Retinoic Acid Receptor gamma (RARg) (AID 2283009; active = hit-call score of the fitted dose curve at least 0.9, where 1 is the maximum). An outline of the steps: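 Transient transfection of HepG2 with multi-reporter constructs, then 24 h chemical treatment. Total RNA isolated, reverse-transcribed, PCR-amplified, fluorescently labelled and resolved by capillary electrophoresis; activity scored as mRNA induction versus DMSO.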

Experiment [11] deals with Retinoic acid receptor alpha (Homo sapiens) (UniProt P10276). The experiment in a line: ATG_RARa_TRANS: Attagene TRANS-FACTORIAL HepG2 Assay for human Retinoic Acid Receptor alpha (RARa) (AID 2283005; active = hit-call score of the fitted dose curve at least 0.9, where 1 is the maximum). The procedure, abridged:
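Reporter transcripts, measured by RT-PCR with fluorescent labeling and capillary electrophoresis after 24 h dosing, reflect activity of an exogenous human RARa–GAL4 fusion in transiently transfected HepG2. Fitted for increase relative to DMSO.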

The target of experiment [12] is human RAR-related Orphan Receptor beta (RORb), RORB (gene 6096) (UniProt Q92753). The experiment in a line: ATG_RORb_TRANS: Attagene TRANS-FACTORIAL HepG2 Assay for human RAR-related Orphan Receptor beta (RORb) (AID 2283010; active = hit-call score of the fitted dose curve at least 0.9, where 1 is the maximum). An outline of the steps: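 Readout is reporter-gene mRNA induction, detected as fluorescence after RT-PCR and capillary electrophoresis, fitted for gain of signal against DMSO controls. Transiently transfected HepG2 liver cells carrying GAL4-UAS reporter constructs were treated for 24 hours.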

Experiment [13] in a line: BSK_3C_TissueFactor: BioMAP Diversity Plus: 3C Assay for Tissue Factor Biomarker Activity (AID 2282997). Conditions: BioMAP 3C HUVEC, tissue factor biomarker readout; actives raise or lower the signal. The procedure, abridged:
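HUVEC were treated 24 h, then surface tissue factor measured by ELISA and fitted bidirectionally against DMSO. Parallel SRB total-protein staining assessed overt cytotoxicity at the same time point.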

Experiment [14] in a line: BSK_3C_uPAR: BioMAP Diversity Plus: 3C Assay for Urokinase-type plasminogen activator receptor (uPAR) Biomarker Activity (AID 2282998). Conditions: BioMAP 3C HUVEC, uPAR biomarker ELISA; actives raise or lower the signal. An outline of the steps: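 Endothelial primary cells of human umbilical vein origin received test chemical; 24 h later uPAR was assayed by ELISA. Fitting was bidirectional, DMSO as negative control.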

Experiment [15] is described as follows: BSK_3C_VCAM1: BioMAP Diversity Plus: 3C Assay for Vascular cell adhesion molecule 1 (VCAM1) Biomarker Activity (AID 2282999). Particulars: BioMAP 3C HUVEC, VCAM1 ELISA, cytokine-stimulated; actives raise or lower the signal. The procedure, abridged: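 Endothelial cells from human umbilical vein are treated with test chemical. At 24 h, VCAM-1 is measured by ELISA, and responses in either direction are fitted relative to DMSO.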

Experiment [16] is described as follows: BSK_4H_Eotaxin3: BioMAP Diversity Plus: 4H Assay for Eotaxin 3 Biomarker Activity (AID 2283000).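 Note: CCL26 protein level quantified by ELISA in parallel with SRB cytotoxicity check.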 Particulars: primary human endothelial cells (HUVEC); actives raise or lower the signal. An outline of the steps:
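Eotaxin-3 (CCL26) levels were measured by ELISA in HUVEC primary cultures 24 h post-dosing. Gain or loss of signal was fitted in both directions, with DMSO serving as baseline and negative control.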

Read-out in experiment [17]: Intercellular Adhesion Molecule 1 (ICAM1), ICAM1 (gene 3383)
The experiment in a line: BSK_3C_ICAM1: BioMAP Diversity Plus: 3C Assay for Intercellular Adhesion Molecule 1 (ICAM1) Biomarker Activity (AID 2283003). Conditions: primary human endothelial cells (HUVEC); actives raise or lower the signal. An outline of the steps: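 ICAM-1 levels measured by ELISA after HUVEC cultures in the 3C system had been dosed for 24 h. Gain or loss of signal relative to DMSO was fitted in both directions.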

For experiment [18], the target named is human Retinoic Acid Receptor beta (RARb), RARB (gene 5915) (UniProt P10826). The experiment in a line: ATG_RARb_TRANS: Attagene TRANS-FACTORIAL HepG2 Assay for human Retinoic Acid Receptor beta (AID 2283004; active = hit-call score of the fitted dose curve at least 0.9, where 1 is the maximum). The procedure, abridged: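 HepG2 cells were transiently transfected with GAL4-UAS reporter units that report activity of exogenous chimeric NR-Gal4 proteins, then exposed to compound for 24 h. Reporter mRNA was quantified by RT-PCR with capillary electrophoresis fluorescence, as gain of signal over DMSO.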

Experiment [19] is described as follows: BSK_3C_Proliferation: Cell Proliferation Assessment in the BioMAP Diversity Plus: 3C Assay (AID 2283006). Particulars: primary human endothelial cells (HUVEC). The procedure, abridged: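 Read-out is total protein by SRB absorbance at 560 nm, taken as a proxy for relative cell number. Primary human umbilical vein endothelium cultured below confluence was dosed for 48 h, TCA-fixed and SRB-stained; curves were fitted bidirectionally versus DMSO.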

The target of experiment [20] is human RAR-related Orphan Receptor gamma (RORg), RORC (gene 6097) (UniProt P51449). The experiment can be described thus: ATG_RORg_TRANS: Attagene TRANS-FACTORIAL HepG2 Assay for human RAR-related Orphan Receptor gamma (RORg) (AID 2283011; active = hit-call score of the fitted dose curve at least 0.9, where 1 is the maximum). The procedure, abridged: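 HepG2 cells transiently transfected with GAL4-UAS reporter units and chimeric RORg-Gal4 construct; after 24 h chemical exposure, reporter mRNA measured by RT-PCR with fluorescent capillary electrophoresis, gain of signal fitted against DMSO.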

Where “and” joins values, the source holds several entries; their conditions need not be identical. Equal values may be shown once. Records with an inconclusive call do not appear. Calls of active or inactive are those of the source. Rule for the calls, unless noted: active = hit-call score of the fitted dose curve at least 0.9, where 1 is the maximum; inactive = score below 0.9.

Sequence of human Peroxisome Proliferator-activated Receptor alpha (PPARa), PPARA (gene 5465) (Q07869 whole entry, looked up, the tested form may be a part): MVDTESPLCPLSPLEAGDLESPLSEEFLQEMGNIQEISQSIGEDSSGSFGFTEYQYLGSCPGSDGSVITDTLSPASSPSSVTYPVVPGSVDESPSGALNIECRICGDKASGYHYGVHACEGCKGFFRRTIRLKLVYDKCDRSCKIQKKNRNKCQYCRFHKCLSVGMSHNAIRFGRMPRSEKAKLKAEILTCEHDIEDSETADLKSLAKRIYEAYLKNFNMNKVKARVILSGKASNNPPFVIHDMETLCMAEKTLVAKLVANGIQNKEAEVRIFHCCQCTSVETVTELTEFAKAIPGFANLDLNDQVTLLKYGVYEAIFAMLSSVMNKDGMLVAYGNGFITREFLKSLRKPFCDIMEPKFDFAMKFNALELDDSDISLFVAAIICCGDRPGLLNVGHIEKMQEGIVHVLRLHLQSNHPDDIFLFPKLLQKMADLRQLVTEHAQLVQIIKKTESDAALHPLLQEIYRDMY
Sequence of Nuclear receptor subfamily 1 group I member 2 (Homo sapiens) (O75469 whole entry, looked up, the tested form may be a part): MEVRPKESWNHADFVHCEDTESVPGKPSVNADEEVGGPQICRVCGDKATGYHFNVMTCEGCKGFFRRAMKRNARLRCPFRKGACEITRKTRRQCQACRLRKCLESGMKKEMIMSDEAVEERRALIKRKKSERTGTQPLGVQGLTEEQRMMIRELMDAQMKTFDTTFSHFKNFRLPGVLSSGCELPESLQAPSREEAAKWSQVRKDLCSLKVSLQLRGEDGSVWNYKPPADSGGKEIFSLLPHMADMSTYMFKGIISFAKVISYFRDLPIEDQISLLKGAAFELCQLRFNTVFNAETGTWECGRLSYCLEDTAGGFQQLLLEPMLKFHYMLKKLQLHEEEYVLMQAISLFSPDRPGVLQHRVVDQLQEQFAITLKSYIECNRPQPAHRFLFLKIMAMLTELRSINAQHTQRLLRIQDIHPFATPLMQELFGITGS
Sequence of Retinoic acid receptor RXR-alpha (Homo sapiens) (P19793 whole entry, looked up, the tested form may be a part): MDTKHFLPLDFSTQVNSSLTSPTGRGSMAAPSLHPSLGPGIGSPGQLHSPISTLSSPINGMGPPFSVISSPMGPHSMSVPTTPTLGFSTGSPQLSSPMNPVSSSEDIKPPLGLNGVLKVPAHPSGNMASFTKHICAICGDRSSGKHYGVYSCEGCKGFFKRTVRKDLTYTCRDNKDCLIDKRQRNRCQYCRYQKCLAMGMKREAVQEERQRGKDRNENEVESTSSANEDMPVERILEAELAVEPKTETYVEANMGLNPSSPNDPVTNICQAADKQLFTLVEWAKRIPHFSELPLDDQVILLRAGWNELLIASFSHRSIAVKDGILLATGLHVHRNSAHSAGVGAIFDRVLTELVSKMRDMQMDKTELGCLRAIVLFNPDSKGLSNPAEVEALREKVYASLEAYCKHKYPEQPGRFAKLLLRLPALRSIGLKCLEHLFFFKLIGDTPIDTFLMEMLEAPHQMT
Sequence of human RAR-related Orphan Receptor gamma (RORg), RORC (gene 6097) (P51449 whole entry, looked up, the tested form may be a part): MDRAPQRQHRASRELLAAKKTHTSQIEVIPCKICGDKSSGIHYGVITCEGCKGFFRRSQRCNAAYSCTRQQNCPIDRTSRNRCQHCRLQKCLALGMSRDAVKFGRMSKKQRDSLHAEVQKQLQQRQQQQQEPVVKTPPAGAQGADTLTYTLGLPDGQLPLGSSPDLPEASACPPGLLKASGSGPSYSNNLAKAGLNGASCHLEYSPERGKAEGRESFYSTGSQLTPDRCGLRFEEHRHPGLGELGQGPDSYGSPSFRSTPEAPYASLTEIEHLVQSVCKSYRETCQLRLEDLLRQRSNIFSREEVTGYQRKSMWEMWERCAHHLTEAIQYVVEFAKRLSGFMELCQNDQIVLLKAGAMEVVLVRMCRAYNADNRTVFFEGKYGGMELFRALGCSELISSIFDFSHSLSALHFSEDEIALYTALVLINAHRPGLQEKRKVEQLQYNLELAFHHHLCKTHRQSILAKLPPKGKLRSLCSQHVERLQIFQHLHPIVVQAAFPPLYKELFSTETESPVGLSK
Sequence of human Retinoic Acid Receptor gamma (RARg), RARG (gene 5916) (P13631 whole entry, looked up): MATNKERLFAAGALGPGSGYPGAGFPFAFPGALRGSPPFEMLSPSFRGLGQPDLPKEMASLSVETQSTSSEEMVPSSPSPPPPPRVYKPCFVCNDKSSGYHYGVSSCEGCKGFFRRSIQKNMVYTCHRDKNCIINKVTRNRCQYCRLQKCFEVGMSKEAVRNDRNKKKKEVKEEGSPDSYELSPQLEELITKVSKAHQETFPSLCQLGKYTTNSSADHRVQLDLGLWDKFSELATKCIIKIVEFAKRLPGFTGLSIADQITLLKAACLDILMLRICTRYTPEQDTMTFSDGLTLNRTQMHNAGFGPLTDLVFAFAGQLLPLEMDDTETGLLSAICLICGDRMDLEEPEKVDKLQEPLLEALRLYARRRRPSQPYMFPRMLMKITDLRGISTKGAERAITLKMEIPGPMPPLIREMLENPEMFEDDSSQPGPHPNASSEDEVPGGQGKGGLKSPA
Sequence of human Peroxisome Proliferator-activated Receptor delta (PPARd), PPARD (gene 5467) (Q03181 whole entry, looked up, the tested form may be a part): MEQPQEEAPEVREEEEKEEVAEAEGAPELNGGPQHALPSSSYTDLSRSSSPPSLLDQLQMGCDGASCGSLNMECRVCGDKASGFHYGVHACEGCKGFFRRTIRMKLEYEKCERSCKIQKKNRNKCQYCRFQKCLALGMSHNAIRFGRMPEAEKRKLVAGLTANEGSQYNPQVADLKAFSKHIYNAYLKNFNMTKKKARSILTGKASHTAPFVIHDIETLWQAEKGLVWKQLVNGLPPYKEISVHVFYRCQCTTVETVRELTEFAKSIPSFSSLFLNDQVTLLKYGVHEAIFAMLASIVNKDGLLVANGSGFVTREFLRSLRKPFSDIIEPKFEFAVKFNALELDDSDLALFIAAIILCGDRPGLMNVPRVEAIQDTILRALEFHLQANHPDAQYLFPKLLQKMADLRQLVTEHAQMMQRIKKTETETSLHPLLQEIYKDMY
Sequence of Retinoic acid receptor alpha (Homo sapiens) (P10276 whole entry, looked up, the tested form may be a part): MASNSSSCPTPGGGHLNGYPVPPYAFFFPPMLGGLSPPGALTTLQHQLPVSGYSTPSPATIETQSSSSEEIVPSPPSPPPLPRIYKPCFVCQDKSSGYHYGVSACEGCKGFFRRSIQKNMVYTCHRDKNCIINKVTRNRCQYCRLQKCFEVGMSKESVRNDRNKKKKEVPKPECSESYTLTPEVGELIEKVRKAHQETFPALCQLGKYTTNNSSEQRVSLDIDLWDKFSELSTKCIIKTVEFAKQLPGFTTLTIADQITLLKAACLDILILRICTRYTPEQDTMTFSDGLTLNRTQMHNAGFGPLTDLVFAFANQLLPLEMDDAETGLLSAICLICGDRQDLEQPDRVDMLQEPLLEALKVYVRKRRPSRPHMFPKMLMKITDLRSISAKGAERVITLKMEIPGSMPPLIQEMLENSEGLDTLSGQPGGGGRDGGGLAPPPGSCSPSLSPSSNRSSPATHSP
Sequence of Peroxisome proliferator-activated receptor gamma (Homo sapiens) (P37231 whole entry, looked up, the tested form may be a part): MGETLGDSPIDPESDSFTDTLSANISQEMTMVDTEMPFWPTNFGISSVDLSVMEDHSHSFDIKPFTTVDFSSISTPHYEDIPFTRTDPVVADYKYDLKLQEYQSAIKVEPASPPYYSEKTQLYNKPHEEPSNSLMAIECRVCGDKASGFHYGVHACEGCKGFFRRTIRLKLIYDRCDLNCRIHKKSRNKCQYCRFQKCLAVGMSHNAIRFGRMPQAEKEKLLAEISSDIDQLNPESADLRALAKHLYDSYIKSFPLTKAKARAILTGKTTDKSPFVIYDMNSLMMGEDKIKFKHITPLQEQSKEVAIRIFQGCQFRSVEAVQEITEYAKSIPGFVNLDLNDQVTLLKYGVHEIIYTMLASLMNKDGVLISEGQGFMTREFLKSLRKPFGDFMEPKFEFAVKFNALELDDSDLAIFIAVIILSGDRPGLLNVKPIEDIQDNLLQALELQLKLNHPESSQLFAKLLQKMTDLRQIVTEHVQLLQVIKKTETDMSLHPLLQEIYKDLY
Sequence of Cellular tumor antigen p53 (Homo sapiens) (P04637 whole entry, looked up): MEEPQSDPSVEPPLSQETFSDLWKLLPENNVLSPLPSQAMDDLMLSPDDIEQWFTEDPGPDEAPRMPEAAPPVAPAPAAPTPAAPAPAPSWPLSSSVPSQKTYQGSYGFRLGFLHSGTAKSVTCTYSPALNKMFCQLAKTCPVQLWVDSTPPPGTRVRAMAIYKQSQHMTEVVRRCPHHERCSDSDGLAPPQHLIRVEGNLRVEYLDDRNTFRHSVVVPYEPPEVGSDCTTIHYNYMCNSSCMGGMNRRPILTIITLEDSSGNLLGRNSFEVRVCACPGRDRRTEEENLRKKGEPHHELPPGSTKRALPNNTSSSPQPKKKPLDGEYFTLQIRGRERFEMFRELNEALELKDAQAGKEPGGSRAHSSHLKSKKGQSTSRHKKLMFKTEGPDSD
Sequence of human RAR-related Orphan Receptor beta (RORb), RORB (gene 6096) (Q92753 whole entry, looked up, the tested form may be a part): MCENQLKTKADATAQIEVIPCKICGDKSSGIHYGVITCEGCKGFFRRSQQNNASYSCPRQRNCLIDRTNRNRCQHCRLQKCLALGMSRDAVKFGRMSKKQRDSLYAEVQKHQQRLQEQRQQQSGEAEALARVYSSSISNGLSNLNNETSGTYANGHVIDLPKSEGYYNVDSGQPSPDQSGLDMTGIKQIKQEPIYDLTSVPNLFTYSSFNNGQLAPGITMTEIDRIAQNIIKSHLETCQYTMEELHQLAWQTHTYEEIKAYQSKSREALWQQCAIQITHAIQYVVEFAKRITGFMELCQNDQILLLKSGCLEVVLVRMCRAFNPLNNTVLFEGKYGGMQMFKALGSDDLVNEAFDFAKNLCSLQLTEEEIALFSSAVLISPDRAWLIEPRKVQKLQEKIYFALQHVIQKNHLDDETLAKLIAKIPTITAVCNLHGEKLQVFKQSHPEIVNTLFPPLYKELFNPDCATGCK

On to `CNC(=O)CSP(=O)(OC)OC`, for which the outcome in [1], in experiment [2], in experiment [3], in experiment [4] and in [5] was inactive.
`CN(N=O)c1ccc([N+](=O)[O-])cc1`: the result in [1], in [3], in experiment [6] and in experiment [8] was inactive. Besides, the half-maximal activity concentration (AC50) in [2] is 32.3 µM (active); in experiment [5], 31.9 µM (active); in experiment [7], 19.8 µM (active).
Take `CC(O)(CS(=O)(=O)c1ccc(F)cc1)C(=O)Nc1ccc(C#N)c(C(F)(F)F)c1` (stereo not given): the compound was called inactive in experiment [1], in experiment [9], in experiment [7], in [10] and in [8]. For the same compound, the half-maximal activity concentration (AC50) in experiment [2] is 94.5 µM (active); in experiment [3], 58 µM (active).
Regarding `c1csc(-c2ccc(-c3cccs3)s2)c1`, the result in [1], in experiment [9], in experiment [6], in [4], in experiment [10] and in [8] was inactive. The AC50 was 1.62 µM (active) in experiment [3], 1.7 µM (active) in experiment [5] and 8.5 µM (active) in [7].
Take `CCCCCCCCBr`: the compound was called inactive in experiment [1], in experiment [2], in experiment [3], in experiment [9], in experiment [5] and in experiment [8].
On to `CCOC(=O)c1ccccc1S(=O)(=O)NC(=O)Nc1nc(Cl)cc(OC)n1`, for which the outcome in [1], in experiment [3], in [9], in experiment [6], in experiment [11] and in experiment [7] was inactive. Moreover, the outcome in experiment [10] and in [12] was inactive.
On to `CCOP(=S)(OCC)SCS(=O)(=O)C(C)(C)C`, for which the outcome in experiment [1], in experiment [3], in experiment [9], in experiment [13], in experiment [14] and in experiment [15] was inactive. Moreover, the result in experiment [16], in experiment [17], in experiment [18], in experiment [19], in experiment [5] and in [20] was inactive. Besides, the AC50 in experiment [7] was 2.41 µM (active).
On to `CC1(C)COP(Oc2ccccc2)OC1`, for which the compound was called inactive in experiment [1], in [2], in [3], in experiment [6], in [4] and in [10]. In addition, the compound was classed as inactive in [20] and in experiment [8].
`Nc1ccc(N)cc1`: the call in experiment [1], in experiment [3], in [13], in [14], in experiment [15] and in experiment [16] was inactive. Besides, the result in [17], in [11], in experiment [19], in experiment [5], in experiment [10] and in [20] was inactive. The compound was classed as inactive in experiment [8]. The AC50 in experiment [2] is 11.5 µM (active) and 12.4 µM (active).
With `CCN(CCO)CCO`, the outcome in [1], in experiment [3], in experiment [9], in experiment [6] and in experiment [11] was inactive.
On to `CCCSP(=S)(OCC)Oc1ccc(Cl)cc1Cl` (stereo not given), for which the call in experiment [1], in experiment [3], in experiment [4], in [20] and in [8] was inactive. Further, the AC50 is 13.3 µM (active) in [2], 24.3 µM (active) in experiment [5] and 2.51 µM (active) in experiment [7].
Turning to `O=S(=O)(Oc1ccc(Cl)cc1)c1ccc(Cl)cc1`, the call in experiment [1], in experiment [3], in experiment [4], in experiment [12] and in experiment [8] was inactive. Moreover, the AC50 is 23.1 µM (active) in experiment [2], 27.5 µM (active) in experiment [5] and 4.68 µM (active) in experiment [7].
With `CNC(=O)N(C)c1nc2ccccc2s1`, the call in experiment [1], in [3], in [4], in experiment [5] and in experiment [20] was inactive. The AC50 in experiment [2] was 14.5 µM (active); in experiment [7] it was 52.8 µM (active).

For orientation: AC50 means the concentration giving half of the maximal activity seen.
